Test results taken from PubChem BioAssay AID1159580 (chemical genetic matrix, 2015).
The whole screen tested about 5,500 compounds, of which about 2,000 (36%) were called active. Inconclusive results (about 18%) are left out. Rule as the data show it: active = normalized growth mostly below about 0.91 (no sharp cut-off); inconclusive = no clear call, values can overlap the other calls; inactive = mostly above about 0.92. The list shows a part of the results.

Assay: chemical genetic growth profiling, strain panel (AID 1159580);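 also: tested at 20 µM; growth read once vehicle control cultures reached saturation at 30 °C; 1 = growth at the plate median or of vehicle wells; lower values mean less growth of the strain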
Conditions: growth OD

Measured: normalized growth

C[C@]12C=CC(=O)C=C1CCC1C2[C@@H](O)C[C@@]2(C)C1CC[C@]2(O)C(=O)CO (stereo not given in full)
inactive: S. cerevisiae deletion strains, locus YJR075W, strain HOC1, hits give low values 0.993 | S. cerevisiae deletion strains, locus YKL009W, strain mrt4, hits give low values 0.976 | S. cerevisiae deletion strains, locus YKL068W, hits give low values 0.991 | S. cerevisiae deletion strains, locus YKL085W, strain MDH1 (second series), hits give low values 0.98 | S. cerevisiae deletion strains, locus YKL085W, strain MDH1, hits give low values 0.98 | S. cerevisiae deletion strains, locus YKL160W, strain elf1, hits give low values 0.981 | S. cerevisiae deletion strains, locus YKL190W, strain CNB1, hits give low values 0.996 | S. cerevisiae deletion strains, locus YKR001C, strain vps1, hits give low values 0.991 | S. cerevisiae deletion strains, locus YKR026C, strain gcn3, hits give low values 0.997 | S. cerevisiae deletion strains, locus YKR091W, strain srl3, hits give low values 0.999 | S. cerevisiae deletion strains, locus YLL001W, strain dnm1, hits give low values 0.978 | S. cerevisiae deletion strains, locus YLL026W, hits give low values 0.995 | S. cerevisiae deletion strains, locus YLL041C, strain sdh2, hits give low values 0.989 | S. cerevisiae deletion strains, locus YLR027C, strain aat2, hits give low values 0.995 | S. cerevisiae deletion strains, locus YLR039C, strain RIC1, hits give low values 0.974 | S. cerevisiae deletion strains, locus YLR058C, strain SHM2, hits give low values 0.994 | S. cerevisiae deletion strains, locus YLR102C, strain apc9, hits give low values 0.98 | S. cerevisiae deletion strains, locus YLR113W, strain HOG1, hits give low values 1.01 | S. cerevisiae deletion strains, locus YLR221C, strain rsa3, hits give low values 1.01 | S. cerevisiae deletion strains, locus YLR258W, strain gsy2, hits give low values 0.991 | S. cerevisiae deletion strains, locus YLR262C, strain YPT6 (second series), hits give low values 0.992 | S. cerevisiae deletion strains, locus YLR262C, strain YPT6, hits give low values 0.991 | S. cerevisiae deletion strains, locus YLR268W, strain sec22, hits give low values 0.948 | S. cerevisiae deletion strains, locus YLR320W, strain mms22, hits give low values 0.97 | S. cerevisiae deletion strains, locus YLR330W, strain CHS5, hits give low values 0.99 | S. cerevisiae deletion strains, locus YLR342W, strain FKS1 (second series), hits give low values 0.979 | S. cerevisiae deletion strains, locus YLR342W, strain FKS1, hits give low values 0.997 | S. cerevisiae deletion strains, locus YLR357W, strain rsc2, hits give low values 0.989 | S. cerevisiae deletion strains, locus YLR370C, strain arc18, hits give low values 0.988 | S. cerevisiae deletion strains, locus YLR371W, strain rom2, hits give low values 0.964 | S. cerevisiae deletion strains, locus YLR384C, strain iki3, hits give low values 0.991 | S. cerevisiae deletion strains, locus YLR418C, strain cdc73, hits give low values 0.98 | S. cerevisiae deletion strains, locus YML016C, strain PPZ1, hits give low values 0.988 | S. cerevisiae deletion strains, locus YML032C, strain rad52, hits give low values 0.972 | S. cerevisiae deletion strains, locus YML120C, strain ndi1, hits give low values 0.984 | S. cerevisiae deletion strains, locus YML124C, strain tub3, hits give low values 0.989 | S. cerevisiae deletion strains, locus YMR058W, strain fet3, hits give low values 0.996 | S. cerevisiae deletion strains, locus YMR078C, strain ctf18, hits give low values 0.974 | S. cerevisiae deletion strains, locus YMR125W, strain sto1, hits give low values 0.99 | S. cerevisiae deletion strains, locus YMR129W, hits give low values 0.993 | S. cerevisiae deletion strains, locus YMR205C, strain PFK2, hits give low values 0.998 | S. cerevisiae deletion strains, locus YMR223W, strain ubp8, hits give low values 1 | S. cerevisiae deletion strains, locus YMR231W, strain pep5, hits give low values 0.991 | S. cerevisiae deletion strains, locus YMR307W, strain GAS1, hits give low values 0.893 | S. cerevisiae deletion strains, locus YNL067W, strain RPL9B, hits give low values 1 | S. cerevisiae deletion strains, locus YNL071W, strain lat1, hits give low values 1 | S. cerevisiae deletion strains, locus YNL128W, strain TEP1, hits give low values 0.983 | S. cerevisiae deletion strains, locus YNL183C, strain NPR1, hits give low values 0.973 | S. cerevisiae deletion strains, locus YNL209W, strain ssb2, hits give low values 0.998 | S. cerevisiae deletion strains, locus YNL233W, strain BNI4, hits give low values 0.996 | S. cerevisiae deletion strains, locus YNL248C, strain rpa49, hits give low values 0.993 | S. cerevisiae deletion strains, locus YNL250W, strain rad50, hits give low values 0.967 | S. cerevisiae deletion strains, locus YNL271C, strain bni1, hits give low values 0.982 | S. cerevisiae deletion strains, locus YNL298W, strain CLA4, hits give low values 0.98 | S. cerevisiae deletion strains, locus YNL307C, strain MCK1, hits give low values 0.979 | S. cerevisiae deletion strains, locus YNL322C, strain KRE1 (second series), hits give low values 1 | S. cerevisiae deletion strains, locus YNL322C, strain KRE1, hits give low values 0.993 | S. cerevisiae deletion strains, locus YNR049C, strain mso1, hits give low values 0.995 | S. cerevisiae deletion strains, locus YNR052C, strain pop2, hits give low values 0.988 | S. cerevisiae deletion strains, locus YOL006C, strain TOP1, hits give low values 1.04 | S. cerevisiae deletion strains, locus YOL012C, strain htz1 0.96 | S. cerevisiae deletion strains, locus YOL147C, strain pex11, hits give low values 0.983 | S. cerevisiae deletion strains, locus YOR001W, strain rrp6, hits give low values 0.975 | S. cerevisiae deletion strains, locus YOR061W, strain CKA2, hits give low values 0.986 | S. cerevisiae deletion strains, locus YOR069W, strain VPS5, hits give low values 0.99 | S. cerevisiae deletion strains, locus YOR070C, strain gyp1, hits give low values 1 | S. cerevisiae deletion strains, locus YOR080W, strain dia2, hits give low values 0.997 | S. cerevisiae deletion strains, locus YOR083W, strain WHI5, hits give low values 0.973 | S. cerevisiae deletion strains, locus YOR106W, strain vam3, hits give low values 0.977 | S. cerevisiae deletion strains, locus YOR136W, strain idh2, hits give low values 0.987 | S. cerevisiae deletion strains, locus YOR144C, strain elg1, hits give low values 0.987 | S. cerevisiae deletion strains, locus YOR184W, strain ser1, hits give low values 0.978 | S. cerevisiae deletion strains, locus YOR231W, strain MKK1, hits give low values 1.01 | S. cerevisiae deletion strains, locus YOR265W, strain rbl2, hits give low values 0.996 | S. cerevisiae deletion strains, locus YOR270C, strain vph1, hits give low values 0.989 | S. cerevisiae deletion strains, locus YOR290C, strain snf2, hits give low values 0.997 | S. cerevisiae deletion strains, locus YOR316C, strain cot1, hits give low values 0.983 | S. cerevisiae deletion strains, locus YPL051W, strain arl3, hits give low values 0.995 | S. cerevisiae deletion strains, locus YPL055C, strain LGE1, hits give low values 1.01 | S. cerevisiae deletion strains, locus YPL078C, strain atp4, hits give low values 0.974 | S. cerevisiae deletion strains, locus YPL106C, strain sse1, hits give low values 1.02 | S. cerevisiae deletion strains, locus YPL240C, strain hsp82, hits give low values 1 | S. cerevisiae deletion strains, locus YPL241C, strain CIN2, hits give low values 0.993 | S. cerevisiae deletion strains, locus YPL256C, strain CLN2, hits give low values 1.02 | S. cerevisiae deletion strains, locus YPR119W, strain clb2, hits give low values 0.979 | S. cerevisiae deletion strains, locus YPR141C, strain kar3, hits give low values 0.981 | S. cerevisiae deletion strains, locus YPR163C, strain tif3, hits give low values 0.98 | S. cerevisiae deletion strains, locus YPR167C, strain met16, hits give low values 0.982 | S. cerevisiae deletion strains, strain wtn01, hits give low values 0.983 | S. cerevisiae strains, strain wild type, hits give low values 0.991
